Assay outcomes as filed in PubChem.
Hits are enriched below; roughly 0.9% of the tested compounds scored in any of these assays.
SRC3 TRFRET art: counter-screen for PPARgamma SRC-3 recruitment agonists: TR-FRET artefact. PPARgamma/SRC-3 format; stronger effect = higher value. TR-FRET ratio at 8 µM. 99,000 compounds, 0.39% hits
PPARg SRC-2 ag: PPARgamma-driven SRC-2 recruitment agonism. P37231. PPARgamma LBD-SRC-2 recruitment, biochemical. activation, % at 8 µM. 200,000 compounds, 0.34% hits; in the data active = activation above about 22%;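 note: 0% = vehicle and 100% = reference agonist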
Target sequence (P37231 whole entry, looked up, the tested form may be a part): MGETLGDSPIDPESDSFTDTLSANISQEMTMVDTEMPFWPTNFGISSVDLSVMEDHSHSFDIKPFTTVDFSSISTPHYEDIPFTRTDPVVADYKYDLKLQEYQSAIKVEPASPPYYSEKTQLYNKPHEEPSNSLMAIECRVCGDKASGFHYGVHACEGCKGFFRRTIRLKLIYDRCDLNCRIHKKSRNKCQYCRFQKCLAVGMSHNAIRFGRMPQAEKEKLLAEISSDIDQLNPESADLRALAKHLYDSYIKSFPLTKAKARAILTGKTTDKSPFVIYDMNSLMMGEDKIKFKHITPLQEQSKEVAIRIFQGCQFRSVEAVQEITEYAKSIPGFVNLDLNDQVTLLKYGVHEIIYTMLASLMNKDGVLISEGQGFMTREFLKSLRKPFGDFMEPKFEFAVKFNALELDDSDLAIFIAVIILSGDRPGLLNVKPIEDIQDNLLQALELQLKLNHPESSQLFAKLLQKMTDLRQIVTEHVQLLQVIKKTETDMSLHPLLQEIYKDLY
PPARg SRC-3 ag: promotes SRC-3 coactivator recruitment by human PPARgamma; biochemical PPARgamma/SRC-3 coactivator recruitment assay; activation, % at 8 µM; 200,000 compounds, 0.26% hits; in the data active = activation above about 23%;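 note: 0% = DMSO and 100% = reference agonist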
TR-FRET SRC-2 ct: counter-screen for PPARgamma SRC-2 recruitment agonists: TR-FRET artefact; stronger effect = higher value; TR-FRET ratio at 8 µM; 200,000 compounds, 0.4% hits; AID 1049
SRC1 TRFRET art: flags TR-FRET format artefacts in PPARgamma SRC-1 recruitment agonist screen | TR-FRET detection artefact counter-screen, emission ratio; stronger effect = higher value | TR-FRET ratio at 8 µM | 99,000 compounds, 0.34% hits | AID 1051; in the data active = TR-FRET ratio above about 2300
PPARg SRC-1 ag: PPARgamma-driven SRC-1 recruitment agonism; P37231; PPARgamma-SRC-1 coactivator recruitment biochemical assay; activation, % at 8 µM; 200,000 compounds, 0.41% hits; AID 631; in the data active = activation above about 19%;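 note: 0% = DMSO and 100% = reference agonist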
PPARg SRC2 conf: human PPARgamma SRC-2 recruitment agonism, confirmation. activation, % at 8 µM. AID 1297. 790 compounds, 52% hits. shares compounds with PPARg SRC-3 ag. biochemical SRC-2 recruitment by PPARgamma; in the data active = activation above about 22%;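 note: 0% = vehicle alone and 100% = reference agonist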
PPARg SRC1 conf: human PPARgamma SRC-1 recruitment agonism, confirmation; shares compounds with PPARg SRC-3 ag; PPARgamma–SRC-1 coactivator recruitment biochemical assay; activation, % at 8 µM; 790 compounds, 43% hits; AID 1300; in the data active = activation above about 20%;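 note: 0% = vehicle wells and 100% = reference agonist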
PPARg SRC3 conf: human PPARgamma SRC-3 recruitment agonism, confirmation; shares compounds with PPARg SRC-3 ag; biochemical PPARgamma-SRC-3 coactivator recruitment, agonist mode; activation, % at 8 µM; 790 compounds, 29% hits; in the data active = activation above about 24%;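 note: 0% = vehicle wells and 100% = reference agonist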
* = called active by the depositor; . = no result given. Cut-off read from the data, not from the text of the source, unless noted: active = TR-FRET ratio above about 2000; inactive = the rest.

SMILES	SRC3 TRFRET art	PPARg SRC-2 ag	PPARg SRC-3 ag	TR-FRET SRC-2 ct	SRC1 TRFRET art	PPARg SRC-1 ag	PPARg SRC2 conf	PPARg SRC1 conf	PPARg SRC3 conf
COc1ccc(N)c2c1C(=O)c1ccccc1C2=O	2262*	33.6*	27.1*	1893	2519*	23.0*	25.3*	22.7*	20.1
CCOc1cccc(C2C(C(=O)c3ccc(C)o3)=C(O)C(=O)N2c2nccs2)c1 (stereo unspecified)	.	27.5*	22.3	2000*	.	22.4*	13.0	8.5	7.7
CC(C)CCNC(=O)NC(=O)COC(=O)/C=C/c1cccc([N+](=O)[O-])c1	1560	3.2	3.1	1343	1733	12.8	.	.	.
C=CCOc1ccc(C2C(C(=O)c3ccco3)=C(O)C(=O)N2c2nnc(C)s2)cc1 (stereo unspecified)	1863	25.0*	14.4	2019*	2094	14.3	25.8*	24.0*	16.2
CCCCCc1cc(O)c2c(C)cc(=O)oc2c1	.	14.2	20.6	1926	.	18.9*	15.8	7.4	11.8
COc1ccc2c(Cl)c(C(N)=O)sc2c1	2550*	36.6*	19.4	2210*	2690*	32.6*	36.0*	25.4*	24.6*
Cc1c(N2C(=O)C(=O)/C(=C(/O)c3ccc(Cl)cc3)C2c2ccccc2)c(=O)n(-c2ccccc2)n1C (stereo unspecified)	1714	10.7	4.0	1507	1922	8.8	.	.	.
O=C(O)CCC(=O)Nc1cccc(C(=O)Nc2ccc(Br)cc2)c1	1559	-9.6	2.0	1565	1893	6.9	.	.	.
COc1cccc(CN2CCC(C(=O)N3CCN(c4ccccc4F)CC3)CC2)c1OC	1583	0.2	7.3	1480	1863	12.9	.	.	.
c1csc(-c2csc(-c3cccs3)n2)c1	.	8.2	7.3	1741	.	15.9	.	.	.
CN1/C(=C\C(=O)Nc2ccc(Cl)cc2)C(C)(C)c2ccccc21	1551	4.3	-4.9	1427	1653	0.3	.	.	.
S=c1[nH]c(-c2ccc(Cl)cc2)cs1	2141*	29.6*	16.7	1997*	2339*	26.7*	27.1*	19.1	16.9
O=C(O)Cc1cc(C(=O)Nc2ccc(Br)cc2)sc1-c1ccccc1	2260*	22.5*	16.1	2211*	2611*	33.1*	16.3	15.4	11.0
Oc1c(Br)cc(C=Nc2ccc3nc(-c4ccccc4)[nH]c3c2)c(O)c1Br	1961	12.2	12.2	1907	1998	21.6*	15.4	14.6	8.7
CN(C)c1ccc(/C=C/c2ccc3ccccc3[n+]2C)cc1	2738*	94.5*	59.2*	2876*	3396*	66.2*	41.2*	33.2*	30.6*
CC(C)C(C)(C#N)NC(=O)CSc1nnc(-c2ccncc2)n1Cc1ccccc1 (stereo unspecified)	.	10.8	8.3	1578	.	6.6	.	.	.
CCCCOc1ccc(NC(=S)Nc2cc(C)nc(SCCCC)n2)cc1	1450	6.2	-1.9	1558	1674	6.7	.	.	.
N#CCCN1CCN(C(=S)c2ccc(-c3ccc(Cl)cc3)o2)CC1	.	0.9	15.5	1605	.	23.6*	31.1*	27.7*	18.4
Cn1c(=S)[nH]c2scc(-c3cccs3)c2c1=O	2495*	42.3*	26.7*	2702*	3197*	50.4*	57.4*	41.4*	36.5*
Cn1ccnc1SCC(=O)Nc1cccc(S(=O)(=O)N2CCCCCC2)c1	1653	6.1	5.8	1896	1996	6.7	.	.	.
CCC(NC(=O)c1ccccc1NC(=O)c1ccco1)C(=O)NC1CCCCC1 (stereo unspecified)	.	24.9*	11.7	2076*	.	10.6	9.5	7.6	4.3
CCN1/C(=C/c2ccc3cc(C)ccc3[n+]2CC)Sc2cc(C)ccc21	2049	11.3	1.5	1571	1885	16.7	.	.	.
CC1=NOC(=O)/C1=C\c1ccc(-c2ccccc2Br)o1	3608*	117.6*	51.2*	3893*	4294*	82.2*	78.9*	61.1*	57.8*
Cc1cc(=O)[nH]c(N/N=C/c2sccc2C)n1	1636	9.1	3.1	1625	1872	7.0	.	.	.
COC(=O)c1c(NC(=S)Nc2ccccc2Cl)sc(C)c1C	.	31.5*	37.8*	2012*	.	21.9*	31.0*	23.8*	19.4
CSc1nc2ccc3nc(NC(=O)c4ccc(Cl)s4)sc3c2s1	.	-1.1	2.5	1620	.	12.9	.	.	.
N#C/C(=C\c1ccc(N2CCOCC2)o1)c1nc2ccccc2[nH]1	.	25.5*	22.9	1740	.	25.2*	4.4	13.3	11.4
